CRFR2-BP antag = CRF-BP/CRF-R2 complex antagonism | inhibition, % at 11.8 µM | HEK293 CRF-R2/CRF-BP, CRF-induced calcium fluorescence | 350,000 tested, 0.59% active | AID 588475;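 active = inhibition of the ligand-induced calcium signal above about 50% at the single tested concentration, limit read from the data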
cardiac RTF act = cardiac RTF calcium sensitization; P19429+P45379; AID 493008; activation, % at 7.2 µM; 340,000 tested, 0.24% active; IANBD-labeled TnC RTF fluorescence at EC20 calcium; 0% EC20 calcium, 100% full calcium;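 active = activation above the mean over all tested compounds plus 3 SD, cut at about 30% in these data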;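 note: rise in fluorescence read as greater calcium sensitivity of cardiac thin filaments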
CRFBP-R2 agonist = CRF-BP/CRF-R2 complex agonism. activation, % at 13.2 µM. 350,000 tested, 0.46% active. AID 588473. HEK293 CRF-R2/CRF-BP, calcium dye fluorescence (FLIPR); percent of saturating CRF peptide response;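 active = activation of at least 50%, plus an integration ratio under a set limit after plate pattern correction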;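 note: plate controls were neutral control wells without compound for no effect and CRF at EC100 for full effect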
Cardiac RTF inh = cardiac RTF calcium desensitization; IANBD-labeled cardiac RTF, Ca2+ fluorescence; inhibition, % at 7.15 µM; 340,000 tested, 0.12% active; P19429+P45379; AID 493244;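 active = inhibition above the mean inhibition of all tested compounds plus 3 SD, cut at about 17% in these data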;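 note: assay run at fixed EC70 calcium of 1.6 mM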
* = called active by the depositor; x = no result given. In the library only some 1.3% were active in any assay of this set; here they are far more common.

SMILES	CRFR2-BP antag	cardiac RTF act	CRFBP-R2 agonist	Cardiac RTF inh
C[C@H](NC(=O)Nc1ccc2c(c1)OCCO2)C(=O)O	96*	-7	-1	-6
Nc1ncnc(NNC(=O)CNC(=O)c2c(F)cccc2Cl)c1[N+](=O)[O-]	101*	1	3	-4
Cc1cccc(-c2nc(CS(=O)CC(=O)N3CC(C)CC(C)C3)c(C)o2)c1 (stereo not given)	55*	2	-1	3
COc1ccccc1-n1c(SCC(N)=O)nnc1-c1ccc(S(=O)(=O)N2CCCCC2)cc1	-89	5	62*	-6
CCCC(=O)Nc1ccc(C(=O)Nc2ccc([N+](=O)[O-])cc2OC)cc1	13	3	0	0
CC(=O)Nc1cc(NC(C)=O)ncn1	-5	0	0	-6
CC1=NOC(=O)/C1=C\c1ccc(-c2ccccc2Br)o1	-32	3	51*	-8
O=C(NC(=S)NCCc1ccccn1)c1ccco1	53*	3	15	-5
COc1ccc(/C=C/C(=O)NCCSCc2ccco2)cc1OC	66*	0	0	3
COc1ccc(C(=O)c2sc3nc(C)cc(-c4cccs4)c3c2N)cc1	-70	68*	67*	-47
N#C/C(=C\c1ccc(N2CCOCC2)c([N+](=O)[O-])c1)c1nc2ccccc2[nH]1	-37	-4	0	7
O=C(COC(=O)c1ccc(S(=O)(=O)NCc2ccco2)cc1)Nc1ncc(Cl)cc1Cl	8	-5	1	-5
S=C(NCCC1=CCCCC1)NCc1ccco1	0	1	0	4
COc1ccccc1OCC(=O)Nc1ccc2c(c1)OCO2	-3	-3	-1	-2
COc1cc(C=O)ccc1OCCOCCOc1ccc(Cl)cc1	1	-4	1	-2
COc1cccc(N2CCN(S(=O)(=O)c3c(C)[nH]c(C)c3C(=O)N3CCCC3)CC2)c1	120*	-1	2	-19
Cc1cccc(N/C(N)=N/c2nc(C)cc(C)n2)c1	-53	7	81*	1
N#CC1=C(N)SC(N)=C(C#N)C1Cc1ccccc1	-42	43*	47	-73
CC(/C=N/NC(=O)c1ccncc1)=C\c1ccc(C(C)C)cc1	-35	0	1	14
COCCNC(=O)c1cc(S(=O)(=O)N2CCOCC2)ccc1SCc1cccc(OC)c1OC	15	-3	-2	-1
Cc1ccc(C(C)(C)C)cc1S(=O)(=O)Nc1nc2ccccc2nc1Cl	64*	-8	12	-7
CCOCc1cc(CN2CCCC(CNC(=O)c3ccco3)C2)ccc1OC (stereo not given)	76*	0	-1	-1
CN1CCN(c2ccc([N+](=O)[O-])cc2NC(=O)c2cccs2)CC1	4	-5	2	0
COc1ccc(OC)c(S(=O)(=O)Oc2ccc(N)c3ccccc23)c1	16	3	-3	0
CCC(=O)Nc1cccc(-n2nnnc2SCC(=O)N2CCCCC2)c1	-164	0	89*	-6
SMILES	CRFR2-BP antag	cardiac RTF act	CRFBP-R2 agonist	Cardiac RTF inh
CC1CC(C)CN(S(=O)(=O)c2ccc3oc(=O)ccc3c2)C1 (stereo not given)	-2	-5	-1	-4
Cc1c(Br)c([N+](=O)[O-])nn1CCCC(=O)NC(C)c1ccccc1 (stereo not given)	1	-2	0	1
CC(=O)Nc1ccc(OC(=O)N2CCCC2)cc1	11	-7	2	-3
Cc1ccc(CN2C(=O)NC(Cc3c[nH]c4ccccc34)C2=O)cc1 (stereo not given)	-16	1	5	-19
COc1ccc(CN2CCN(C(=O)CCC(=O)Nc3nnc(C4CCCCC4)s3)CC2)cc1F	-31	-3	0	-3
CC1=Nc2ccc(Br)cc2C(c2ccccc2)N1CC(=O)O (stereo not given)	3	-4	-1	-4
CC(OC(=O)c1ccc(S(=O)(=O)NCc2ccco2)cc1)C(=O)Nc1ccc(Cl)cn1 (stereo not given)	-218	1	99*	0
COc1ccc(C2C(C(C)=O)=C(C)N=c3s/c(=C\c4cc(C)n(C)c4C)c(=O)n32)c(OC)c1 (stereo not given)	-28	110*	17	-120
CC(C)(C)C(=O)CN1C(=O)NC(C)(Cc2ccc3c(c2)OCO3)C1=O (stereo not given)	6	3	2	6
c1ccc(-c2cn3nc4c(nc3n2)CCCC4)cc1	-23	31*	6	-27
Cc1cc(Br)ccc1NC(=O)CNC(=O)Cn1ncc(Cl)c(Cl)c1=O	87*	4	-1	-11
COc1cc(/C=C2\SC(=Nc3ccccc3)NC2=O)cc(Cl)c1O	-159	63*	213*	-92
O=C(Nc1nnc(-c2ccc(F)cc2)o1)C1CCCN1S(=O)(=O)c1cccs1 (stereo not given)	-7	4	-1	-3
COc1ccc(/C=C2\SC(=S)N(C(Cc3ccccc3)C(=O)O)C2=O)cc1 (stereo not given)	58*	-5	-1	1
CCN(C(=O)CSc1cc(C)c2ccc(OC)cc2n1)C1CCS(=O)(=O)C1 (stereo not given)	98*	-3	0	2
COc1ccc(NC(=O)CSc2nnc(NC(C)=O)s2)c([N+](=O)[O-])c1	-6	0	0	-6
CC1=NOC(=O)/C1=C\c1ccc(-c2cccc(Cl)c2)o1	-44	-4	64*	6
O=C(NCCCN1CCOCC1)c1c(F)c(F)c(F)c(F)c1F	-1	-2	0	-2
Cc1ccc(NN2C(=O)C=C(c3ccc(Cl)cc3)C2=O)cc1	-68	-6	61*	-2
Cc1ccsc1/C=N\NC(=O)CCc1c(C)n[nH]c1C	52*	9	4	3
NC(=O)CSc1nnc(-c2ccc(S(=O)(=O)N3CCCCC3)cc2)n1-c1ccccc1	-63	-5	37	8
Cc1cccc(C)c1NC(=O)Cc1cccs1	78*	2	1	-6
Cc1ccc2nc(CC(O)(c3ccccc3)c3ccccc3)ccc2c1	25	x	0	x
Cc1c(Cl)c(C(=O)N2CCCCCC2)nn1C	8	2	1	-5
COc1ccc(C2(C)NC(=O)N(CC(=O)Nc3cccnc3Cl)C2=O)cc1 (stereo not given)	-26	-7	15	-4
SMILES	CRFR2-BP antag	cardiac RTF act	CRFBP-R2 agonist	Cardiac RTF inh
O=C(Nc1ccc(F)cc1)c1nc(S(=O)(=O)Cc2ccccc2)ncc1Cl	56*	3	-1	-5
Cc1ccc(O)c(C(=O)c2cc(C#N)c(=O)n(-c3nccs3)c2)c1	-108	69*	166*	-111
CN(C(=O)c1ccc(S(=O)(=O)N2CCCC2)cc1)C1CCCCC1	-17	0	-4	-2
NS(=O)(=O)c1ccc(CCNC(=O)COC(=O)C2COc3ccccc3O2)cc1 (stereo not given)	12	-2	0	-4
CC(NC(=O)CCCn1cc([N+](=O)[O-])cn1)c1ccccc1 (stereo not given)	12	-5	-1	2
COC(=O)c1ccc(CN2C(=O)C(C)N(C(=O)c3c(F)cccc3F)c3ccccc32)cc1 (stereo not given)	58*	7	-1	-12
CCn1nc(C)c(CNC(=O)Nc2ccccc2C(=O)OC)c1C	-12	3	1	-4
COc1cccc(C(=O)NC2CC3CCCC(C2)N3S(=O)(=O)c2ccccc2)c1 (stereo not given)	-7	-5	-2	0
